Experimental data: article PMC7862700, “An all-to-all approach to the identification of sequence-specific readers for epigenetic DNA modifications on cytosine”

Tests used:
Test in all cases: DAPPL (digital affinity profiling via proximity ligation, sequencing); 10 mM Tris-HCl pH 7.5, 50 mM NaCl, 1 mM DTT, 4% glycerol, room temperature, 30 min; GST-TFs on glutathione beads, 16-mer random dsDNA library, 0.1% formaldehyde crosslink after washing; high values mean tight binding
Settings in all cases: protein: recombinant; tags: N-terminal GST; dsDNA, one strand shown
[1] = biological target: T1, ERF (Homo sapiens, UniProt P50548 1-548)
T1 sequence: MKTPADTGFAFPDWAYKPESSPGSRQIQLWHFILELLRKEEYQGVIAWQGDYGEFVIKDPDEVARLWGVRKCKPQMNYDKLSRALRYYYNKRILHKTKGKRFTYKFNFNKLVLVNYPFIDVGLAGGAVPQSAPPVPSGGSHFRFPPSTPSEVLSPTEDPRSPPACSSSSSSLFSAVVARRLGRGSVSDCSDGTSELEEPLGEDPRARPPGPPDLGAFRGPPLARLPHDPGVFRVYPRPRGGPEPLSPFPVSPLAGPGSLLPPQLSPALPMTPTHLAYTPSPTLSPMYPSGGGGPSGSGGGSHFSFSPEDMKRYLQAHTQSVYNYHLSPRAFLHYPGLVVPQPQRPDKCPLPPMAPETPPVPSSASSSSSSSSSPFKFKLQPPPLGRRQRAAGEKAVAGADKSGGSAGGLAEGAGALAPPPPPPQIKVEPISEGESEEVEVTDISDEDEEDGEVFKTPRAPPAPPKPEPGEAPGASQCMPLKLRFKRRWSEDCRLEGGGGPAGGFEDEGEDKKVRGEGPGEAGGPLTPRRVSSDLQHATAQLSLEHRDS
Outline: (§1)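 Binding signal is each hexamer's read frequency for a factor divided by its frequency in the tag-only sample. The factors were GST-fused human transcription factors from yeast, captured on glutathione beads, DNA-barcoded and pooled with that sample. Pools were incubated with 200 nmole of a random double-stranded 16-mer DNA library in Tris/NaCl/DTT/glycerol buffer at room temperature for 30 min, then washed, crosslinked with 0.1% formaldehyde, proximity-ligated with BsaI/T4 ligase (1 h, 37 °C), PCR-amplified and sequenced on an Illumina NextSeq500.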

[2] = biological target: T2, ETV3L (Homo sapiens, UniProt Q6ZN32 1-361)
T2 sequence: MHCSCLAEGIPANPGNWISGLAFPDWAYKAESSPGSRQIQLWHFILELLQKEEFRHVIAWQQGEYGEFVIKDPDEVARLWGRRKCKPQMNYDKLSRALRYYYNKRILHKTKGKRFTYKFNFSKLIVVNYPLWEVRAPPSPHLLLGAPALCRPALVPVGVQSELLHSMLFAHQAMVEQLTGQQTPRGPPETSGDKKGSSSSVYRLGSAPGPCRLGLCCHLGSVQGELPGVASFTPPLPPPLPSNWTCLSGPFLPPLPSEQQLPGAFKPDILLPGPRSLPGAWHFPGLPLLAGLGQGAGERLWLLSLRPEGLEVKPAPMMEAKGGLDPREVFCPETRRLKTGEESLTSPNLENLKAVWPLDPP
Outline: as §1

[3] = biological target: T3, ETS2 (Homo sapiens, UniProt P15036 1-469)
T3 sequence: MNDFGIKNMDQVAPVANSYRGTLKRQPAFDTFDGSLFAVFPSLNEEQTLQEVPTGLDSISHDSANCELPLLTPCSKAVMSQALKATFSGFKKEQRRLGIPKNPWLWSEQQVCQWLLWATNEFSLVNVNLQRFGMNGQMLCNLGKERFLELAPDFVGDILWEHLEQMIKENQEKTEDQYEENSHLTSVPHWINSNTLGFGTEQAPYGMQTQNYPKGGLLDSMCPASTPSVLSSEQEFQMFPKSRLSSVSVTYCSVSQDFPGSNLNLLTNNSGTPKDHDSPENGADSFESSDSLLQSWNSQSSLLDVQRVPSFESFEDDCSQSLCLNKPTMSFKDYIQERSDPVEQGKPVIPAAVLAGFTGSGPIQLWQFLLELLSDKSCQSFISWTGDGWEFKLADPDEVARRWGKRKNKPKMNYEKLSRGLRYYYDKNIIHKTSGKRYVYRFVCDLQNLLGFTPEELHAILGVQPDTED
Outline: as §1

[4] = biological target: T4, SPDEF (Homo sapiens, UniProt O95238 1-335)
T4 sequence: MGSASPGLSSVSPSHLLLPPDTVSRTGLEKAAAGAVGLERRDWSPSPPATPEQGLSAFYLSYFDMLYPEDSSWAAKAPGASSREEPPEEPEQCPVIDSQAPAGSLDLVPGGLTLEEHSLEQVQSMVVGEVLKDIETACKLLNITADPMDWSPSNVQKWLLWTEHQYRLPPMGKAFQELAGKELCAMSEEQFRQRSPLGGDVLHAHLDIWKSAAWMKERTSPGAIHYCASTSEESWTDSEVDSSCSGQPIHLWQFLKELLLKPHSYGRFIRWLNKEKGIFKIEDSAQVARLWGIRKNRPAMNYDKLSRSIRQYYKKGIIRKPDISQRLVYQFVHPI
Outline: as §1

[5] = biological target: T5, ETV7 (Homo sapiens, UniProt Q9Y603 1-341)
T5 sequence: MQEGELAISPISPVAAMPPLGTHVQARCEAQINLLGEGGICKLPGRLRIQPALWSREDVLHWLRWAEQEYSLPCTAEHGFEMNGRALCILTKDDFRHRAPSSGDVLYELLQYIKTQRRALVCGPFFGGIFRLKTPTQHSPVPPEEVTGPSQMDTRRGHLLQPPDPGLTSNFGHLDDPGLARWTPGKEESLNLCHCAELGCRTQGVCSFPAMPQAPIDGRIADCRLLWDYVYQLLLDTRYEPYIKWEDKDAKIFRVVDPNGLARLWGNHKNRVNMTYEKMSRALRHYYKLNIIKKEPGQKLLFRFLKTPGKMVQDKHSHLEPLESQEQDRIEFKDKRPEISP
Outline: as §1

[6] = biological target: T6, ELF5 (Homo sapiens, UniProt Q9UKW6-2 1-255)
T6 sequence: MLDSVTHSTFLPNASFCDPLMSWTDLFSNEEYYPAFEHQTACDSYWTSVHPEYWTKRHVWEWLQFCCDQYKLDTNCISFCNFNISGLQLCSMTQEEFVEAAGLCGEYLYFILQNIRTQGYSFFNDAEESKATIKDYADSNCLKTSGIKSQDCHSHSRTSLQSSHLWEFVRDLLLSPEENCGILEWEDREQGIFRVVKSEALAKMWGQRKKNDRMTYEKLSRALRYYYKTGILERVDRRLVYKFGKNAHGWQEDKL
Outline: as §1

[7] = biological target: T7, ETV3 (Homo sapiens, UniProt P41162-2 1-143)
T7 sequence: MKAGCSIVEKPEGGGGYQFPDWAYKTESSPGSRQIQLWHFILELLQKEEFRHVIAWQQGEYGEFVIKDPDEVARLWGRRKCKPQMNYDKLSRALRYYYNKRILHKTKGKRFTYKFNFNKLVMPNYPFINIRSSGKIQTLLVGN
Outline: as §1

[8] = biological target: ETV6 (Homo sapiens, UniProt P41212 1-452)
ETV6, sequence (P41212 whole entry): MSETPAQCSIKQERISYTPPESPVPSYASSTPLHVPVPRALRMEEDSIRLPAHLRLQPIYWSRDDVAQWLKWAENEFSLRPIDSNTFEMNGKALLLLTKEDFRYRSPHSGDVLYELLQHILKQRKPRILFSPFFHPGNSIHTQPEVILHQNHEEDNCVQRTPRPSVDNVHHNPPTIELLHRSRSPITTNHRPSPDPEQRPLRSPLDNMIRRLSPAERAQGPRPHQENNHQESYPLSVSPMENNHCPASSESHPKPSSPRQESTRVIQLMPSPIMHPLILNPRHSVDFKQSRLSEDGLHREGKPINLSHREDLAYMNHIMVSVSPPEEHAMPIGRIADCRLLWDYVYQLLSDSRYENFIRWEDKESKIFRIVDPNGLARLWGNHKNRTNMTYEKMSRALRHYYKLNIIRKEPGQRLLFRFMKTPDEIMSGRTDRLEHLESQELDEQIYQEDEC
Outline: as §1

Row | Sequence | binding signal [1] | binding signal [2] | binding signal [3] | binding signal [4] | binding signal [5] | binding signal [6] | binding signal [7] | binding signal [8]
1 | CGACCC | 1.36 fold enrichment (6-mer frequency, TF over GST control) | 1.28 fold enrichment (6-mer frequency, TF over GST control) | 1.29 fold enrichment (6-mer frequency, TF over GST control) | 1.44 fold enrichment (6-mer frequency, TF over GST control) | 1.28 fold enrichment (6-mer frequency, TF over GST control) | 1.26 fold enrichment (6-mer frequency, TF over GST control) | 1.4 fold enrichment (6-mer frequency, TF over GST control) | 1.29 fold enrichment (6-mer frequency, TF over GST control)
2 | CGAACA | 1.17 fold enrichment (6-mer frequency, TF over GST control) | 1.13 fold enrichment (6-mer frequency, TF over GST control) | 1.22 fold enrichment (6-mer frequency, TF over GST control) | 1.1 fold enrichment (6-mer frequency, TF over GST control) | 1.2 fold enrichment (6-mer frequency, TF over GST control) | 1.05 fold enrichment (6-mer frequency, TF over GST control) | 1.15 fold enrichment (6-mer frequency, TF over GST control) | 1.19 fold enrichment (6-mer frequency, TF over GST control)
3 | CATCGA | 1.16 fold enrichment (6-mer frequency, TF over GST control) | 1.21 fold enrichment (6-mer frequency, TF over GST control) | 1.15 fold enrichment (6-mer frequency, TF over GST control) | 1.04 fold enrichment (6-mer frequency, TF over GST control) | 1.13 fold enrichment (6-mer frequency, TF over GST control) | 1.05 fold enrichment (6-mer frequency, TF over GST control) | 1.08 fold enrichment (6-mer frequency, TF over GST control) | 1.01 fold enrichment (6-mer frequency, TF over GST control)
4 | AACGAA | 1.12 fold enrichment (6-mer frequency, TF over GST control) | 1.16 fold enrichment (6-mer frequency, TF over GST control) | 1.18 fold enrichment (6-mer frequency, TF over GST control) | 1.1 fold enrichment (6-mer frequency, TF over GST control) | 1.25 fold enrichment (6-mer frequency, TF over GST control) | 1.09 fold enrichment (6-mer frequency, TF over GST control) | 1.11 fold enrichment (6-mer frequency, TF over GST control) | 1.17 fold enrichment (6-mer frequency, TF over GST control)
5 | AATTCA | 1.22 fold enrichment (6-mer frequency, TF over GST control) | 1.35 fold enrichment (6-mer frequency, TF over GST control) | 1.39 fold enrichment (6-mer frequency, TF over GST control) | 1.24 fold enrichment (6-mer frequency, TF over GST control) | 1.28 fold enrichment (6-mer frequency, TF over GST control) | 1.3 fold enrichment (6-mer frequency, TF over GST control) | 1.31 fold enrichment (6-mer frequency, TF over GST control) | 1.23 fold enrichment (6-mer frequency, TF over GST control)
6 | AGCATT | 1.04 fold enrichment (6-mer frequency, TF over GST control) | 1.06 fold enrichment (6-mer frequency, TF over GST control) | 1.11 fold enrichment (6-mer frequency, TF over GST control) | 1.02 fold enrichment (6-mer frequency, TF over GST control) | 1.14 fold enrichment (6-mer frequency, TF over GST control) | 1.1 fold enrichment (6-mer frequency, TF over GST control) | 1.09 fold enrichment (6-mer frequency, TF over GST control) | 1.14 fold enrichment (6-mer frequency, TF over GST control)
7 | GGCACT | 1.26 fold enrichment (6-mer frequency, TF over GST control) | 1.27 fold enrichment (6-mer frequency, TF over GST control) | 1.24 fold enrichment (6-mer frequency, TF over GST control) | 1.24 fold enrichment (6-mer frequency, TF over GST control) | 1.26 fold enrichment (6-mer frequency, TF over GST control) | 1.11 fold enrichment (6-mer frequency, TF over GST control) | 1.29 fold enrichment (6-mer frequency, TF over GST control) | 1.31 fold enrichment (6-mer frequency, TF over GST control)
8 | TAACTT | 1.32 fold enrichment (6-mer frequency, TF over GST control) | 1.47 fold enrichment (6-mer frequency, TF over GST control) | 1.38 fold enrichment (6-mer frequency, TF over GST control) | 1.28 fold enrichment (6-mer frequency, TF over GST control) | 1.25 fold enrichment (6-mer frequency, TF over GST control) | 1.44 fold enrichment (6-mer frequency, TF over GST control) | 1.41 fold enrichment (6-mer frequency, TF over GST control) | 1.32 fold enrichment (6-mer frequency, TF over GST control)
9 | ACATGT | 1.15 fold enrichment (6-mer frequency, TF over GST control) | 1.19 fold enrichment (6-mer frequency, TF over GST control) | 1.15 fold enrichment (6-mer frequency, TF over GST control) | 1.19 fold enrichment (6-mer frequency, TF over GST control) | 1.16 fold enrichment (6-mer frequency, TF over GST control) | 1.12 fold enrichment (6-mer frequency, TF over GST control) | 1.16 fold enrichment (6-mer frequency, TF over GST control) | 1.14 fold enrichment (6-mer frequency, TF over GST control)
10 | TCCTCT | 1.68 fold enrichment (6-mer frequency, TF over GST control) | 1.74 fold enrichment (6-mer frequency, TF over GST control) | 1.67 fold enrichment (6-mer frequency, TF over GST control) | 1.58 fold enrichment (6-mer frequency, TF over GST control) | 1.67 fold enrichment (6-mer frequency, TF over GST control) | 2.15 fold enrichment (6-mer frequency, TF over GST control) | 1.63 fold enrichment (6-mer frequency, TF over GST control) | 1.64 fold enrichment (6-mer frequency, TF over GST control)
11 | TTTTAG | 1.26 fold enrichment (6-mer frequency, TF over GST control) | 1.26 fold enrichment (6-mer frequency, TF over GST control) | 1.2 fold enrichment (6-mer frequency, TF over GST control) | 1.12 fold enrichment (6-mer frequency, TF over GST control) | 1.24 fold enrichment (6-mer frequency, TF over GST control) | 1.06 fold enrichment (6-mer frequency, TF over GST control) | 1.21 fold enrichment (6-mer frequency, TF over GST control) | 1.19 fold enrichment (6-mer frequency, TF over GST control)
12 | CCTCTT | 1.59 fold enrichment (6-mer frequency, TF over GST control) | 1.71 fold enrichment (6-mer frequency, TF over GST control) | 1.56 fold enrichment (6-mer frequency, TF over GST control) | 1.57 fold enrichment (6-mer frequency, TF over GST control) | 1.51 fold enrichment (6-mer frequency, TF over GST control) | 1.75 fold enrichment (6-mer frequency, TF over GST control) | 1.67 fold enrichment (6-mer frequency, TF over GST control) | 1.68 fold enrichment (6-mer frequency, TF over GST control)
13 | GATGTC | 1.29 fold enrichment (6-mer frequency, TF over GST control) | 1.31 fold enrichment (6-mer frequency, TF over GST control) | 1.33 fold enrichment (6-mer frequency, TF over GST control) | 1.53 fold enrichment (6-mer frequency, TF over GST control) | 1.27 fold enrichment (6-mer frequency, TF over GST control) | 1.42 fold enrichment (6-mer frequency, TF over GST control) | 1.32 fold enrichment (6-mer frequency, TF over GST control) | 1.21 fold enrichment (6-mer frequency, TF over GST control)
14 | CATTTC | 1.72 fold enrichment (6-mer frequency, TF over GST control) | 1.81 fold enrichment (6-mer frequency, TF over GST control) | 1.87 fold enrichment (6-mer frequency, TF over GST control) | 1.75 fold enrichment (6-mer frequency, TF over GST control) | 1.68 fold enrichment (6-mer frequency, TF over GST control) | 2.15 fold enrichment (6-mer frequency, TF over GST control) | 1.87 fold enrichment (6-mer frequency, TF over GST control) | 2.02 fold enrichment (6-mer frequency, TF over GST control)
15 | CTTTAG | 1.16 fold enrichment (6-mer frequency, TF over GST control) | 1.23 fold enrichment (6-mer frequency, TF over GST control) | 1.17 fold enrichment (6-mer frequency, TF over GST control) | 1.02 fold enrichment (6-mer frequency, TF over GST control) | 1.2 fold enrichment (6-mer frequency, TF over GST control) | 1.05 fold enrichment (6-mer frequency, TF over GST control) | 1.28 fold enrichment (6-mer frequency, TF over GST control) | 1.21 fold enrichment (6-mer frequency, TF over GST control)
